Bioassay records as filed in PubChem BioAssay.
The list is not random: actives were taken first. Their share in the collection is about 4.1%.
MazF activator: increases E. coli MazEF RNase cleavage of RNA; P0AE70; FAM/BHQ RNA-DNA oligo cleavage fluorescence, 5 h; activation, % at 20 µM; 350,000 compounds, 0.32% hits; in the data active = activation above about 50%
Target sequence (P0AE70 whole entry, looked up): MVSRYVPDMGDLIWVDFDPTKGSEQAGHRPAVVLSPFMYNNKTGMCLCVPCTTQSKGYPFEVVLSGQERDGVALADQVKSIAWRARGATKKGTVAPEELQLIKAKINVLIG
BoNT A protease: inhibitors of Botulinum neurotoxin A light chain protease; inhibition, % at 10 µM; AID 588499; 360,000 compounds, 0.17% hits; multiplex microsphere protease substrate cleavage, flow cytometry
Autofluor counter: flagged as autofluorescent in microsphere protease counterscreen | compound autofluorescence counterscreen, microsphere flow cytometry; stronger effect = higher value | fluorescence intensity (no concentration beside the values) | 360,000 compounds, 3.1% hits | AID 624483; in the data active = fluorescence intensity above about 16000; inconclusive = no clear call, values can overlap the other calls
DUSP3 inh: blocks human VHR1 dual specificity phosphatase; recombinant VHR phosphatase, pNPP absorbance; inhibition, % at 13.3 µM; 290,000 compounds, 0.52% hits; AID 1654; in the data active = inhibition above about 50%
Target sequence (P51452 whole entry, looked up): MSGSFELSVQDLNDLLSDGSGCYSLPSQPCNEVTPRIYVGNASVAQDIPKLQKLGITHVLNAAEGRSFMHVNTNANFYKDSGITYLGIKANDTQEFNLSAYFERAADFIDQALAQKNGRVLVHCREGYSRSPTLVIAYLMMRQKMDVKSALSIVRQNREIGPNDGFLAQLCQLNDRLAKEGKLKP
BoNT F protease: blocks Botulinum neurotoxin F light chain protease; Multiplex microsphere protease cleavage assay, flow cytometry; inhibition, % at 10 µM; 360,000 compounds, 0.22% hits; in the data active = inhibition above about 35%, passing the limit was not always enough; inconclusive = no clear call, values can overlap the other calls
Anthrax LF prot: anthrax lethal factor protease inhibition; P15917; multiplex microsphere protease cleavage assay, LF; inhibition, % at 10 µM; 360,000 compounds, 0.12% hits
Large screens that a line does not name were inactive. Rule as the data show it, unless noted: active = inhibition above about 30%; inconclusive = no clear call, values can overlap the other calls; inactive = below that.

Cc1c(C)n(-c2ccc(Cl)cc2)c2ncnc(N)c12	none
COc1ccc(C(=O)NC(CC(C)C)C(=O)O)cc1OC (stereo not drawn)	BoNT A protease inconclusive, Autofluor counter 20991
COc1ccc(OCC(=O)OCC(=O)NC2CCCC2)cc1	none (no result: DUSP3 inh)
Cc1ccccc1C(=O)NC1CCN(C(=O)Nc2ccc(F)cc2)CC1	none
O=C(OCc1ccccc1)N1CCCC2CC1c1ccccc12 (stereo not drawn)	none (no result: DUSP3 inh)
COc1ccccc1-c1c(C)oc2cc(OC(=O)c3ccco3)ccc2c1=O	BoNT A protease inconclusive, Autofluor counter 20703
O=[N+]([O-])c1cccc(S(=O)(=O)N2CCCCC2)c1	none
CCOc1cccc(/C=N/N=C/c2cccc(OCC)c2O)c1O	none
CC(C)(C)NC(=O)C(c1ccc(F)cc1)N(Cc1ccco1)C(=O)CCC(=O)Nc1nccs1 (stereo not drawn)	none
COc1ccccc1C(CNC(=O)C1CC(=O)N(Cc2ccccc2)C1)N1CCCC1 (stereo not drawn)	none (no result: DUSP3 inh)
Cc1ccc(C(=O)/C=C/c2ccc(-c3ccc(C)cc3)o2)cc1	BoNT A protease 40.9
COc1ccc(/C(O)=C/C(=O)C(=O)Nc2c(C)n(C)n(-c3ccccc3)c2=O)cc1	Autofluor counter 21666
Cc1cccn2cc(-c3ccc(F)cc3)nc12	Autofluor counter 23835
Cc1ccc2nc(SCCC#N)nc(C)c2c1	none
Cc1ccc(-c2cc(C#N)c(=O)n(Cc3c(Cl)cccc3Cl)c2)cc1	MazF activator 58
CC(=O)C(C)n1c(CN2CCN(C(=O)c3ccco3)CC2)nc2c1c(=O)n(C)c(=O)n2C (stereo not drawn)	none
O=C(Nc1ccc(Cl)c(Cl)c1)c1ccc(Cn2cc(Cl)cn2)cc1	none
O=C(Nc1ccc2c(c1)OCO2)C1CC(c2ccc(F)cc2)=NO1 (stereo not drawn)	none
O=C(c1ccc2c(c1)OCCCO2)c1cccs1	BoNT A protease inconclusive, Autofluor counter 22559
COC(=O)/C(=C(/F)Sc1cc(C)c(O)c(C)c1)C(F)(F)F	Autofluor counter 22354
CC(=O)c1ccc(N2CCN(CC(=O)NC(=O)NCc3ccccc3)CC2)cc1	none (no result: DUSP3 inh)
CC(=O)c1c(N2CCCCC2)nc(=S)n(Cc2ccccc2)c1C	none
Cc1nc(C(F)(F)F)c(C(=O)NC(=O)Nc2ccccc2)s1	Autofluor counter 16731
Cc1cc(C)cc(-n2nc(C)cc2N)c1	BoNT A protease inconclusive, Autofluor counter 16680
O=C(OCC#CCSc1nnc(-c2ccccc2)o1)c1ccco1	none
O=C(CCCSc1nc2ccccc2s1)NC1=NCCS1	Autofluor counter 23045
COC(=O)c1cc(OC)c(OC)cc1NC(=O)c1csc(C)c1	none
O=C(O)c1cc(C(=O)O)cc(-c2ccc(/C=c3/sc4nc5ccccc5n4c3=O)o2)c1	none (no result: BoNT A protease, Autofluor counter, BoNT F protease, Anthrax LF prot)
Cc1[nH]n(-c2ccccc2)c(=O)c1S(=O)(=O)c1ccccc1	Autofluor counter 16181
COc1cccc(-c2n[nH]c(=S)n2Cc2ccco2)c1OC	Autofluor counter 20736
CN1CCN(S(=O)(=O)c2cccc(S(=O)(=O)c3cccc(S(=O)(=O)N4CCN(C)CC4)c3)c2)CC1	Autofluor counter 21260
Cc1cc(C)nc(SCC(=O)c2ccc(F)cc2F)n1	none
Cc1ccc(/C(N)=N/OC(=O)Cc2cccs2)cc1	Autofluor counter 23460
CCOC(=O)c1c(C)c(C(=O)NC(C)COC)c(C)n1C (stereo not drawn)	BoNT A protease inconclusive, Autofluor counter 17439
CC(C)CCOc1ccc(C(=O)NCCC(=O)N2CCOCC2)cc1	Autofluor counter 21240
CCCCC(=O)Nc1cccc(NC(=O)CC)c1	none
COc1ccc(-c2nc3nc(C)c(Cc4ccccc4)c(=O)n3[nH]2)cc1	Autofluor counter 22311
CC(=O)Nc1ccc(S(=O)(=O)NNc2cccc(C)c2)cc1	none
O=C(NCCCn1ccnc1)c1cccc(Br)c1	DUSP3 inh 53
CCOC(=O)C1=CN(CC)CCC1=O	none (no result: DUSP3 inh)
